Screens: PubChem, National Center for Advancing Translational Sciences (NCATS)
POLH inh = qHTS for Inhibitors of Polymerase Eta; Potency, µM (series often up to 114 µM), hits mostly inhibitors; 390,000 compounds, 1.2% hits; recombinant Pol eta, fluorescent DNA replication assay
Target sequence (Q9Y253 whole entry, looked up): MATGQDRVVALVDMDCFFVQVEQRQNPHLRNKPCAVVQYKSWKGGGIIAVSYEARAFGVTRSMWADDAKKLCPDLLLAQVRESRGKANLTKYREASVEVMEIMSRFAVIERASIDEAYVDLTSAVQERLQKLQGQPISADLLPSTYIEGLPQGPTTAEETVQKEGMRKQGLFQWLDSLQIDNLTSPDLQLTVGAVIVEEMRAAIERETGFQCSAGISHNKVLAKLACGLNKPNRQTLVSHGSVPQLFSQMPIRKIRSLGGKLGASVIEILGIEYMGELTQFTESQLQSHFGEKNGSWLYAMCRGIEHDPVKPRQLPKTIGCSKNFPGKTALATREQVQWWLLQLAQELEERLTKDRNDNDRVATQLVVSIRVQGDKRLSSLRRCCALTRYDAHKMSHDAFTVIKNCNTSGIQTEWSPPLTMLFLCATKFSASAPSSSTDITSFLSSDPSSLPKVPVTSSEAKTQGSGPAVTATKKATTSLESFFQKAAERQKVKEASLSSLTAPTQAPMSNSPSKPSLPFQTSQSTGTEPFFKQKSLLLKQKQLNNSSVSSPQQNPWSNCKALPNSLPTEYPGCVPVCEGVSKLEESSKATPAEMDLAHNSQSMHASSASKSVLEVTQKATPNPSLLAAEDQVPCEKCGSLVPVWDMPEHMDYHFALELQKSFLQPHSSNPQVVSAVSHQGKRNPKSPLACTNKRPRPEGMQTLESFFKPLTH
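Fluorescent replication assay: 50 nM final substrate added after a 15 min room-temperature compound preincubation with 10 nM enzyme. Signal taken at 0 min and again at 10 min.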
Pol kappa inh = qHTS for Inhibitors of Polymerase Kappa. DNA polymerase kappa (Homo sapiens), Q9UBT6. purified Pol kappa, fluorescent DNA synthesis assay, 10 min. Potency, µM (highest dose often 107 µM), actives largely listed as inhibitors. 400,000 compounds, 0.53% hits. AID 588579, 2011
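Kinetic fluorescence screen: compound preincubated 15 min RT with 10 nM enzyme; 50 nM substrate (final) initiates; reads at 0/10 min.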
POLB inh = qHTS Assay for Inhibitors of DNA Polymerase Beta; P06746; Pol beta primer extension/strand displacement, fluorescence kinetic; Potency, µM (highest dose often 114 µM), usual class: inhibitors; 340,000 compounds, 1.3% hits; AID 485314, 2010
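Enzyme-only controls used 10 nM Pol beta; buffer lacking enzyme served as negative control. Compound preincubated 15 min, then 50 nM substrate added; 0 and 10 min reads at room temperature.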
PI5P4K alpha inh = qHTS for Inhibitors of phosphatidylinositol 5-phosphate 4-kinase (PI5P4K); Phosphatidylinositol 5-phosphate 4-kinase type-2 alpha (Homo sapiens), P48426; 330,000 compounds, 1.2% hits; max response, %; AID 652105, 2013; PI5P4Kalpha enzyme, ADP-Glo luminescence, 60 min; hits give low values; active means max response of -50% or lower; inconclusive means between -30% and -50%; inactive means -30% or higher; further: value at the top dose of about 77 µM
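ADP-Glo luminescence end-point read after a 60 min room-temperature kinase reaction of PI5P4Kalpha plus substrate, initiated with ATP at 5 microM final. Buffer: 0.038 M HEPES pH 7.4, EGTA, 0.1% CHAPS, 5% DMSO.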
WRN inhibitor = qHTS for Inhibitors of WRN Helicase; Potency, µM (top dose mostly 114 µM), actives largely listed as inhibitors; 360,000 compounds, 0.46% hits; WRN helicase unwinding, fluorescent forked duplex, kinetic; AID 651768, 2012; Bifunctional 3'-5' exonuclease/ATP-dependent helicase WRN (Homo sapiens), Q14191; further: nearly all actives have a fitted effect of over 55% in size
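Primary qHTS, 1536-well format. 20 nM WRN + compound, 15 min RT; start with 100 nM forked fluorophore/quencher duplex, 2 mM ATP (final); kinetic read ex 525/em 598 nm.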
POLI inh = qHTS for Inhibitors of Polymerase Iota; DNA polymerase iota (Homo sapiens), Q9UNA4; Pol iota fluorescent replication assay, 10 min; Potency, µM (highest dose often 115 µM), usual class: inhibitors; 390,000 compounds, 1% hits; AID 588590, 2011
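Fluorescent replication assay read twice, at 0 min and 10 min after adding 50 nM (final) substrate. Enzyme (10 nM) and compounds were first incubated 15 min at room temperature; enzyme-free buffer wells were negative controls.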
Hits are given with their value; - = inactive; ? = inconclusive; . = no result given; [ ] = remark or other dose. Compounds with a hit are over-represented: about 2.8% of the library has one in this group of screens. Unless noted, the call rests on the fitted dose curve; in most records, active means well fitted curve in the direction sought with a large enough effect; inconclusive means small, poorly fitted or top-dose-only effect, or another doubt; inactive means no such curve, though single readings can be large; an effect the other way counts as inactive or inconclusive.

SMILES	POLH inh	Pol kappa inh	POLB inh	PI5P4K alpha inh	WRN inhibitor	POLI inh
CCOc1ccccc1CNC(=O)c1sc2ncccc2c1-n1cccc1	-	-	-	.	.	-
COc1cc(OC)c(/C=C/c2cc3ccccc3c[n+]2C)c(OC)c1	.	-	.	.	.	?
COc1ccc(C(=O)OCC(=O)c2ccc[nH]2)cc1	-	-	.	-	-	-
Cc1ccc(CNC(=O)c2nnn(CC(=O)Nc3cc(C)ccc3C)c2N)cc1	-	-	7.94µM	.	.	-
CN(Cc1ccco1)C(=O)CSc1nc(C2CC2)n(-c2ccccc2)n1	?	-	.	-	-	-
C/C=C\C=C\C(=O)N1CC2(CC(c3cccc(NC(=O)CC(c4ccccc4)c4ccccc4)c3)=NO2)C[C@H]1C(N)=O (stereo partly specified)	?	-	-	-71	-	?
COc1cc(/C=N/NC(=O)c2ccc(-c3ccccc3)cc2)cc(OC)c1OC	?	?	35µM	-	-	?
CC(C)Cc1c2c([nH]c(=S)c1C#N)CCCC2	-	-	-	?	-	-
CN1CCc2nc3sc(C(=O)C45CC6CC(CC(C6)C4)C5)c(N)c3cc2C1	?	?	50µM	-	?	-
CC[C@H]1C(=O)[C@@H](Cc2ccccc2)[C@@H]2CCN3C(=O)CCC[C@H]1[C@H]23	-	-	.	-	-	-
Fc1ccc(N=c2ssnc2Cl)c(F)c1	-	-	-	-62.4	31.6µM	?
COc1ccc(CNC(=O)CSc2ccsc2[N+](=O)[O-])cc1	50µM	?	-	-50	-	?
CC1=CC(=O)N(c2cccc3c(N4C(=O)C=C(C)C4=O)cccc23)C1=O	-	-	.	-63	-	?
Cc1ccn2c(=O)nc(SCC(=O)NCc3ccccc3)nc2c1	22µM	-	.	?	?	45µM
CCOc1ccc(C(=O)NCc2ccco2)cc1	?	?	22µM	.	-	?
CCOC(=O)c1c(NC(=O)CSc2cn(CCNC(=O)c3ccc(OC)cc3)c3ccccc23)sc2c1CCCC2	-	-	-	.	.	-
c1ccc(Cn2c(SCc3nc4ccccc4s3)nnc2-c2ccco2)cc1	14.1µM	?	50.1µM	-73.5	35.5µM	22.4µM
COc1cc(/C=C2/SC(=S)N(Cc3ccccc3)C2=O)ccc1O	?	?	10µM	-	8.9µM	40µM
COc1ccc(-c2cc3ccc(O)c(CN4CCOCC4)c3oc2=O)cc1OC	-	-	-	.	.	-
CCCCn1c(N)c(N(CCOC)C(=O)c2cc(-c3ccccc3)nc3ccccc23)c(=O)[nH]c1=O	-	-	.	-	-	-
O=c1c2ccccc2cnn1Cc1nnc(-c2cccs2)o1	-	-	44.7µM	-	-	?
COc1cc(/C=N/NC(=O)c2ccncc2)ccc1OC(=O)c1cc(OC)c(OC)c(OC)c1	-	-	-	-	-	-
N#CC1=C(c2ccc(-c3ccccc3)cc2)COC1=O	89µM	-	?	?	-	?
Cc1cc(/C=N/n2c(COc3ccccc3)nc3ccccc3c2=O)c(O)c([N+](=O)[O-])c1	?	-	-	-51	?	-
O=c1/c(=C\c2cc([N+](=O)[O-])cc([N+](=O)[O-])c2O)sc2nc3ccccc3n12	?	?	17.8µM	-95.2	35.5µM	?
SMILES	POLH inh	Pol kappa inh	POLB inh	PI5P4K alpha inh	WRN inhibitor	POLI inh
CC(=O)Nc1nnc(S(=O)(=O)N2CCN(c3ccc([N+](=O)[O-])cc3Cl)CC2)s1	-	-	-	-	-	?
COc1ccc(S(=O)(=O)NCc2cccs2)cc1	-	-	25µM	.	-	-
Cc1cc(C)c2nc(N3C(=O)C(O)=C(C(=O)c4ccco4)C3c3cccc(O)c3)sc2c1 (stereo unspecified)	?	-	.	-60	-	?
CCN(CC)S(=O)(=O)c1ccc(N=Nc2c(N)[nH]c(=O)[nH]c2=O)cc1	-	-	-	-67.2	-	-
Cc1ccc(NC(=O)[C@H](C)NC(=O)C2CCN(C(=O)[C@@H](N)CC(C)C)CC2)cc1	-	-	-	-	-	-
O=C(NCCc1ccc(Cl)cc1)C1COc2ccccc2O1 (stereo unspecified)	-	-	-	-	-[11.6 µM]	50.1µM
O=C(O)Cc1cccc2c(=O)cc(-c3ccccc3)oc12	.	.	.	-	-	.
CCOc1ccccc1CNCc1c(C(=O)O)c(C)n(Cc2ccc(Cl)cc2)c1C	-	-	-	.	.	-
CCOc1ccc(Br)cc1/C=N/O	-	-	-	.	-	-
COc1ccc(-n2c(O)c(/C=N/Nc3nc(C)cc(C)n3)c3ccccc3c2=O)cc1OC	-	?	?	-	-	-
O=C(COc1ccc2ccccc2c1)NNC(=O)c1ccc([N+](=O)[O-])cc1	79µM	-	8.9µM	-	-	?
O=C(O)c1ccc2c(=O)n3c(nc2c1)/C(=C/c1ccc(F)cc1)CC3	-	-	-	-	-	-
COc1ccccc1/C=C/C=N/NC(=O)Cc1cccn1C	?	-	-	?	-	50µM
CC1=NN(Cc2cc(C(C)(C)C)c(O)c(C(C)(C)C)c2)C(=O)C1	-	-	-	-	-	?
COc1ccc(NC(=O)c2cc3c(=O)n(C)c4cc(Cl)ccc4c3s2)cc1Cl	-	-	-	.	.	-
O=C(O)COc1ccccc1/C=N/NC(=O)c1cc(-c2ccccc2)nc2ccccc12	-	-	-	-	-	-
CC(C)c1ccc(NC(=O)c2cc3c([nH]c2=O)CC(C)(C)CC3=O)cc1	.	-	.	.	.	-
CN(NS(=O)(=O)c1ccc(Cl)cc1)c1ncc(C(F)(F)F)cc1Cl	-	-	-	-	-	-
NC(=O)c1cc(NC(=O)c2cc(Br)c(Br)s2)cc(C(N)=O)c1	-	-	40µM	-	-	-
O=[N+]([O-])c1cc(-c2csc(NCCc3nc4cc(C(F)(F)F)ccc4n3CCCO)n2)ccc1Cl	?	-	.	-	-	13µM
CCC(C)[C@H](NC(=O)C1CC(=O)N(c2ccc(OC)cc2)C1)C(=O)N1CCCCC1 (stereo partly specified)	-	-	-	-	-	-
O=C(/C=C/c1ccccc1Cl)c1ccc(O)cc1	-	-	-	-53.6	-	?
CCOc1ccc(NC(=O)CN(C)C(=O)CSCc2ccc(C)cc2)cc1OCC	-	-	.	-	-	-
COc1c(OC(C)=O)ccc(/C=N\NC(=O)c2ccc(Br)cc2)c1[N+](=O)[O-]	-	-	-	-69	-	-
O=C(COc1ccc(Cl)cc1)NCC(c1ccco1)S(=O)(=O)c1ccc(F)cc1 (stereo unspecified)	-	-	-	.	.	-
Cc1ccc(-c2nnc(OCc3nc4ccccc4n3C)c3ccccc23)cc1	-	-	.	-	-	-
O=C(COc1ccc([N+](=O)[O-])cc1)N(C1CCCCC1)C1CCS(=O)(=O)C1 (stereo unspecified)	-	-	.	-	-	-
